PubChem BioAssay (NCATS)
Results filed as inconclusive are left out. Activity calls are given as the source filed them. The call rests on the fitted dose curve; in most records, active means well fitted inhibition curve with a large enough effect; inconclusive means small, poorly fitted or top-dose-only effect; inactive means no such curve, though single readings can be large or run the other way.

Target: Cytochrome P450 2C19 (Homo sapiens) (UniProt P33261)
Assay: qHTS Assay for Inhibitors and Substrates of Cytochrome P450 2C19 (AID 899); further: nearly all actives have a fitted effect of over 60% in size
Conditions: recombinant CYP2C19, luciferin-H EGE luminescence; series mostly up to 11.4 µM; activity, negative = inhibition: at the top concentration
Summary of the method: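 Signal comes from luciferase acting on luciferin released by CYP2C19-mediated hydroxylation of Luciferin-H EGE, 10uM (KM). Assay mix: 5nM enzyme, 50mM KPO4; 60 min at 37C with NADPH regeneration. Data normalized against 57uM ketoconazole.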
On the % scale 0 is the no-effect control and ±100 the full control effect; potency means the concentration at half of the fitted maximal effect.

Chain of Cytochrome P450 2C19 (Homo sapiens) (P33261 whole entry, looked up): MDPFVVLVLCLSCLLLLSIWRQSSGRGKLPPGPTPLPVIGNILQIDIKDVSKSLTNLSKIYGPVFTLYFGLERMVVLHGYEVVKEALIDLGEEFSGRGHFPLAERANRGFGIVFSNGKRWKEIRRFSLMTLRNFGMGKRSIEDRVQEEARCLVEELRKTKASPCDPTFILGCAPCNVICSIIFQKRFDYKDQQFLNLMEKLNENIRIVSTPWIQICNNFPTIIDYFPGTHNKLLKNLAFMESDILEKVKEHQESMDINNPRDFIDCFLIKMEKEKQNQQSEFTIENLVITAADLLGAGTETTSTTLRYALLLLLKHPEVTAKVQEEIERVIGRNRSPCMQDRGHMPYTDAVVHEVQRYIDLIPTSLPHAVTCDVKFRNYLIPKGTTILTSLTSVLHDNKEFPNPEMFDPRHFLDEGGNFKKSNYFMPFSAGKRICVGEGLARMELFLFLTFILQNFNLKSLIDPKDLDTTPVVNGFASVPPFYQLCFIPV

| SMILES | Potency | activity, negative = inhibition |
| --- | --- | --- |
| O=C1C[C@H](c2ccccc2)[C@@H](c2ccc(Br)cc2)O1 | 0.398 µM (active) | – |
| COC(=O)C/C=C\[C@@H](C)[C@@H](/C=N\O[C@@H](C)c1cn([C@H]2COC[C@H]2O)nn1)OC | – | 50.1% (inactive) |
| Cc1ccc(S(=O)(=O)N[C@H]2COC(=O)C/C=C\[C@@H](C)[C@H](NS(=O)(=O)c3ccc(C)cc3)COC(=O)[C@H](C)NC(=O)C/C=C\[C@H]2C)cc1 | – | 50.6% (inactive) |
| CC(=O)OC[C@H]1O[C@@H](O/N=C2/[C@H]3O[C@@H]3[C@@H](O)[C@H]3[C@H]2CCn2c(=O)n(-c4ccccc4)c(=O)n23)[C@H](OC(C)=O)[C@@H](OC(C)=O)[C@@H]1OC(C)=O | – | 55.9% (inactive) |
| C=CC1=C[C@@H](O)C2OC2C12OCCCO2 (some centres undefined) | – | 33.8% (inactive) |
| CO[C@@H]1COC(=O)[C@@H](CCSC)NC(=O)C/C=C\[C@@H](C)COC(=O)[C@H](C)NC(=O)C/C=C\[C@H]1C | – | 62.1% (inactive) |
| CC(C)=NO[C@@H](C)c1cn([C@@H]2COC[C@@H]2O)nn1 | – | 47.6% (inactive) |
| CO/N=C\[C@@H](NS(=O)(=O)c1ccc(C)cc1)[C@H](C)/C=C\CC(=O)OC | 3.16 µM (active) | – |
| CO[C@@H]1COC(=O)[C@H]2CCCN2C(=O)[C@@H](C)COC(=O)CCC[C@H]1C | – | 48% (inactive) |
| CCN1C(=O)[C@@H]2[C@H]3C(=CC[C@@H]2C1=O)C1(OCCCO1)[C@H]1O[C@@H]1[C@H]3O | 1.58 µM (active) | – |
| CO[C@@H]1COC(=O)[C@H]2CCCN2C(=O)C/C=C\[C@@H](C)[C@H](OC)COC(=O)[C@H]2CCCN2C(=O)C/C=C\[C@H]1C | – | 67.2% (inactive) |
| CC(=O)OC[C@@H]1O[C@@H](O/N=C2/C[C@@H](O)[C@@H](O)[C@@H]3[C@@H]4C(=O)N(C(C)(C)C)C(=O)[C@H]4CC[C@H]23)[C@H](OC(C)=O)[C@H](OC(C)=O)[C@@H]1OC(C)=O | – | 45.6% (inactive) |
| O=C1[C@H]2[C@H]3[C@H](O)[C@H](O)C/C(=N/OCc4ccccc4)[C@H]3CC[C@@H]2C(=O)N1C[C@@H]1CCCO1 | – | 50.6% (inactive) |
| CO[C@@H]1COC(=O)[C@H](C)NC(=O)C/C=C\[C@@H](C)[C@@H](NS(=O)(=O)c2ccc(C)cc2)COC(=O)C/C=C\[C@@H]1C | – | 71% (inactive) |
